# Read-outs that look alike come from different tables or passages of the source.
# What was measured:
# [1] = tested on: SIK2; design: species or system human, MV4-11 + K-562 + COLO205 + SK-N-BE2 + OVCAR-8; details: read-out: apparent Kd; compound concentrations: 100 nM and 1000 nM (sheet 'Samples'), CATDS: 1; n = 1
# [2] = tested on: SMC2; design: species or system human, MV4-11 + K-562 + COLO205 + SK-N-BE2 + OVCAR-8; details: read-out: apparent Kd; compound concentrations: 100 nM and 1000 nM (sheet 'Samples'), CATDS: 0.46661242360410599; n = 1
# [3] = tested on: PTK2; design: species or system human, MV4-11 + K-562 + COLO205 + SK-N-BE2 + OVCAR-8; details: read-out: apparent Kd; compound concentrations: 100 nM and 1000 nM (sheet 'Samples'), CATDS: 1; n = 1
# [4] = tested on: BCR; details: read-out: apparent Kd; compound concentrations:100 nM and 1000 nM (sheet 'Lestaurtinib' of Supplementary Table 1),run:Lestaurtinib_02487_R1,Plate:MR012; n = 1
# [5] = tested on: BUB1; details: read-out: apparent Kd; compound concentrations:100 nM and 1000 nM (sheet 'Lestaurtinib' of Supplementary Table 1),run:Lestaurtinib_02487_R1,Plate:MR012; n = 1
# [6] = tested on: CSK; details: read-out: apparent Kd; compound concentrations:100 nM and 1000 nM (sheet 'Lestaurtinib' of Supplementary Table 1),run:Lestaurtinib_02487_R1,Plate:MR012; n = 1
# [7] = tested on: T1, DJA1; details: read-out: apparent Kd; compound concentrations:100 nM and 1000 nM (sheet 'Lestaurtinib' of Supplementary Table 1),run:Lestaurtinib_02482_R2,Plate:MR011; n = 1
# T1 construct: gene DNAJA1
# [8] = tested on: PIK3CG; details: read-out: apparent Kd; compound concentrations:100 nM and 1000 nM (sheet 'Lestaurtinib' of Supplementary Table 1),run:Lestaurtinib_02487_R1,Plate:MR012; n = 1
# [9] = tested on: PIM1; details: read-out: apparent Kd; compound concentrations:100 nM and 1000 nM (sheet 'Lestaurtinib' of Supplementary Table 1),run:Lestaurtinib_02487_R1,Plate:MR012; n = 1
# [10] = tested on: PIP4K2C; details: read-out: apparent Kd; compound concentrations:100 nM and 1000 nM (sheet 'Lestaurtinib' of Supplementary Table 1),run:Lestaurtinib_02487_R1,Plate:MR012; n = 1
# [11] = tested on: PKN3; details: read-out: apparent Kd; compound concentrations:100 nM and 1000 nM (sheet 'Lestaurtinib' of Supplementary Table 1),run:Lestaurtinib_02487_R1,Plate:MR012; n = 1
# [12] = tested on: PRKCQ; details: read-out: apparent Kd; compound concentrations:100 nM and 1000 nM (sheet 'Lestaurtinib' of Supplementary Table 1),run:Lestaurtinib_02487_R1,Plate:MR012; n = 1
# [13] = tested on: PTK2; details: read-out: apparent Kd; compound concentrations:100 nM and 1000 nM (sheet 'Lestaurtinib' of Supplementary Table 1),run:Lestaurtinib_02487_R1,Plate:MR012; n = 1
# [14] = tested on: PTK6; details: read-out: apparent Kd; compound concentrations:100 nM and 1000 nM (sheet 'Lestaurtinib' of Supplementary Table 1),run:Lestaurtinib_02487_R1,Plate:MR012; n = 1
# [15] = tested on: RIPK2; details: read-out: apparent Kd; compound concentrations:100 nM and 1000 nM (sheet 'Lestaurtinib' of Supplementary Table 1),run:Lestaurtinib_02487_R1,Plate:MR012; n = 1
# [16] = tested on: RPS6KA1; details: read-out: apparent Kd; compound concentrations:100 nM and 1000 nM (sheet 'Lestaurtinib' of Supplementary Table 1),run:Lestaurtinib_02487_R1,Plate:MR012; n = 1
# [17] = tested on: SRC; details: read-out: apparent Kd; compound concentrations:100 nM and 1000 nM (sheet 'Lestaurtinib' of Supplementary Table 1),run:Lestaurtinib_02487_R1,Plate:MR012; n = 1
# [18] = tested on: TAOK1; details: read-out: apparent Kd; compound concentrations:100 nM and 1000 nM (sheet 'Lestaurtinib' of Supplementary Table 1),run:Lestaurtinib_02487_R1,Plate:MR012; n = 1
# [19] = tested on: TEC; details: read-out: apparent Kd; compound concentrations:100 nM and 1000 nM (sheet 'Lestaurtinib' of Supplementary Table 1),run:Lestaurtinib_02487_R1,Plate:MR012; n = 1
# [20] = tested on: ULK1; details: read-out: apparent Kd; compound concentrations:100 nM and 1000 nM (sheet 'Lestaurtinib' of Supplementary Table 1),run:Lestaurtinib_02487_R1,Plate:MR012; n = 1
compound,measurement,setting,value
NS(=O)(=O)c1cccc(-c2cc3ccncc3cc2OCc2ccccc2)c1 [GSK980961A],potency estimated from few doses,[1],1600 nM
N#Cc1ccc(C(=O)c2cnn(-c3ccc(F)cc3)c2N)cc1 [RO1153198-000],potency estimated from few doses,[2],2040 nM
COc1cc2c(cc1Nc1nc(Nc3cccc(F)c3C(N)=O)c3cc[nH]c3n1)N(C(=O)CN1CCN(C(C)C)CC1)CC2 [GSK1751853A],potency estimated from few doses,[3],1210 nM
Lestaurtinib,potency estimated from few doses,[4],314 nM
same,potency estimated from few doses,[5],854 nM
same,potency estimated from few doses,[6],526 nM
same,potency estimated from few doses,[7],1330 nM
same,potency estimated from few doses,[8],1570 nM
same,potency estimated from few doses,[9],860 nM
same,potency estimated from few doses,[10],86.5 nM
same,potency estimated from few doses,[11],755 nM
same,potency estimated from few doses,[12],2170 nM
same,potency estimated from few doses,[13],345 nM
same,potency estimated from few doses,[14],533 nM
same,potency estimated from few doses,[15],810 nM
same,potency estimated from few doses,[16],1820 nM
same,potency estimated from few doses,[17],618 nM
same,potency estimated from few doses,[18],1530 nM
same,potency estimated from few doses,[19],895 nM
same,potency estimated from few doses,[20],549 nM

# Reference: publication PMC11062922 (Nature Chemical Biology, 2023)
